Structures can show the parent of a compound that is named as a salt. ± gives the uncertainty stated by the source.
Each molecule was assayed on NCC-MFS5-C1 (assay: cell viability relative to DMSO control; higher = less growth inhibition). Details: 10 µM; treatment time: 3 days.
Protocol: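 NCC-MFS5-C1 myxofibrosarcoma cells (1x10^4 per well, 384-well) were treated on day 2 with 10 µM of each drug. On day 5, viability was read by CCK-8 absorbance at 450 nm and normalised to the DMSO control (%), n = 2.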

SMILES	cell viability [%]
Cc1ccc(NC(=O)c2ccc(CN3CCN(C)CC3)cc2)cc1Nc1nccc(-c2cccnc2)n1 [Imatinib Mesylate (STI571)]	69.6 ± 1.4
C[C@]1(O)C[C@@H](c2nc(-c3ccc4ccc(-c5ccccc5)nc4c3)c3c(N)nccn32)C1 [Linsitinib (OSI-906)]	57 ± 0.57
CCN1CCN(Cc2ccc(Nc3ncc(F)c(-c4cc(F)c5nc(C)n(C(C)C)c5c4)n3)nc2)CC1 [Abemaciclib]	76.5 ± 6.7
O=C(O)CCCN1CCC(O[C@@H](c2ccc(Cl)cc2)c2ccccn2)CC1 [Bepotastine Besilate]	78.7 ± 2.6
CC[C@]1(O)C[C@H]2CN(CCc3c([nH]c4ccccc34)[C@@](C(=O)OC)(c3cc4c(cc3OC)N(C=O)[C@H]3[C@@](O)(C(=O)OC)[C@H](OC(C)=O)[C@]5(CC)C=CCN6CC[C@]43[C@@H]65)C2)C1 [Vincristine]	29.8 ± 4.2
CCCCCCNC(=O)n1cc(F)c(=O)[nH]c1=O [Carmofur]	81.5 ± 1.1
CC1=C(/C=C/C(C)=C/C=C/C(C)=C/C(=O)O)C(C)(C)CCC1 [Tretinoin]	78.5 ± 4.5
CN(Cc1cnc2nc(N)nc(N)c2n1)c1ccc(C(=O)N[C@@H](CCC(=O)O)C(=O)O)cc1 [Methotrexate]	80.2 ± 3.6
Cc1nc(NC(=O)N2CCC[C@H]2C(N)=O)sc1-c1ccnc(C(C)(C)C(F)(F)F)c1 [Alpelisib]	92.6 ± 1
Cc1ccc(-n2[nH]c(C)c(N=Nc3cccc(-c4cccc(C(=O)O)c4)c3O)c2=O)cc1C [Eltrombopag Olamine]	111 ± 5.6
CC(=O)O[C@@]12CO[C@@H]1C[C@H](O)[C@@]1(C)C(=O)[C@H](O)C3=C(C)[C@@H](OC(=O)[C@H](O)[C@@H](NC(=O)OC(C)(C)C)c4ccccc4)C[C@@](O)([C@@H](OC(=O)c4ccccc4)[C@H]21)C3(C)C [Docetaxel]	67 ± 2.2
COc1cc(Nc2c(C#N)cnc3cc(OCCCN4CCN(C)CC4)c(OC)cc23)c(Cl)cc1Cl [Bosutinib (SKI-606)]	22.1 ± 0.85
C[C@@H]1CCN(C(=O)CC#N)C[C@@H]1N(C)c1ncnc2[nH]ccc12	79.5 ± 2.5
Nc1nc(Cl)nc2c1ncn2[C@H]1C[C@H](O)[C@@H](CO)O1 [Cladribine]	80 ± 9.5
CN1CCN(c2ccc(C(=O)Nc3n[nH]c4ccc(Cc5cc(F)cc(F)c5)cc34)c(NC3CCOCC3)c2)CC1 [Entrectinib (RXDX-101)]	14.7 ± 15
Cc1ccc(NC(=O)c2ccc(CN3CC[C@H](N(C)C)C3)c(C(F)(F)F)c2)cc1Nc1nccc(-c2cncnc2)n1 [Bafetinib (INNO-406)]	2.79 ± 1.9
C#Cc1cccc(Nc2ncnc3cc(OCCOC)c(OCCOC)cc23)c1 [Erlotinib]	81.7 ± 5.8
COc1cc2nccc(Oc3ccc(NC(=O)C4(C(=O)Nc5ccc(F)cc5)CC4)cc3)c2cc1OC	93.8 ± 6.7
CN(C)C/C=C/C(=O)Nc1cc2c(Nc3ccc(F)c(Cl)c3)ncnc2cc1O[C@H]1CCOC1 [Afatinib (BIBW2992) Dimaleate]	15 ± 7
CS(=O)(=O)c1ccc(C(=O)Nc2ccc(Cl)c(-c3ccccn3)c2)c(Cl)c1 [Vismodegib (GDC-0449)]	70.2 ± 7.4

SMILES	cell viability [%]
CN1c2cc(O)c(N=NC(N)=O)cc2CC1S(=O)(=O)O (stereo not given) [Carbazochrome sodium sulfonate (AC-17)]	78.6 ± 7.6
CNNCc1ccc(C(=O)NC(C)C)cc1 [Procarbazine HCl]	94.3 ± 7.5
COc1cccc2c1C(=O)c1c(O)c3c(c(O)c1C2=O)C[C@@](O)(C(C)=O)C[C@@H]3O[C@H]1C[C@H](N)[C@H](O)[C@H](C)O1 [Daunorubicin HCl]	14.4 ± 6.7
O=NN(CCCl)C(=O)NC1CCCCC1 [Lomustine]	84.1 ± 18
Nc1ccn([C@@H]2O[C@H](CO)[C@@H](O)[C@@H]2O)c(=O)n1 [Cytosine β-D-arabinofuranoside hydrochloride]	118 ± 20
CCCCNc1ncc(-c2ccc(CN3CCOCC3)cn2)c(NC2CCC(O)CC2)n1 (stereo not given)	36.41 ± 0.22
CCOC(=O)[C@H](CCc1ccccc1)N[C@H]1CS[C@H](c2cccs2)CN(CC(=O)O)C1=O [Temocapril HCl]	86 ± 1.2
Nc1nc(Cl)nc2c1ncn2[C@@H]1O[C@H](CO)[C@@H](O)[C@@H]1F [Clofarabine]	98.8 ± 21
C=CC(=O)N1CCC(Oc2cc3c(Nc4ccc(Cl)c(Cl)c4F)ncnc3cc2OC)CC1 [Poziotinib (HM781-36B)]	68.6 ± 1
Cc1ccc(S(=O)(=O)Nc2nc3ccccc3nc2Nc2ccc3nsnc3c2)cc1 [XL147 analog]	84.5 ± 6
CN(C)/N=N/c1[nH]cnc1C(N)=O [Dacarbazine]	82 ± 1.7
Cc1ccc(Nc2nccc(N(C)c3ccc4c(C)n(C)nc4c3)n2)cc1S(N)(=O)=O	61 ± 11
CC(=O)OCC(=O)[C@@]1(O)CC[C@H]2[C@@H]3CCC4=CC(=O)CC[C@]4(C)[C@H]3C(=O)C[C@@]21C [Cortisone acetate]	90.9 ± 9.9
O=C1CCC(N2C(=O)c3ccccc3C2=O)C(=O)N1 (stereo not given) [Thalidomide]	84.4 ± 8.3
O=C(CCCCCCC(=O)Nc1ccccc1)NO [Vorinostat (SAHA, MK0683)]	34.5 ± 7.2
O=[n+]1c(CBr)c(CBr)n([O-])c2ccccc21 [Conoidin A]	86.4 ± 1.1
C[C@@]12C[C@@]3(O)O[C@@H](O1)[C@]1(COC(=O)c4ccccc4)[C@H]3C[C@@]12O[C@@H]1O[C@H](CO)[C@@H](O)[C@H](O)[C@H]1O [Paeoniflorin]	83.6 ± 1.2
O=C(O)C1=CO[C@@H](O[C@@H]2O[C@H](CO)[C@@H](O)[C@H](O)[C@H]2O)[C@@H]2C(CO)=CC[C@H]12 [Geniposidic acid]	85.8 ± 4.8
COc1ccc2c(c1OC)C(=O)O[C@@H]2[C@H]1c2c(cc3c(c2OC)OCO3)CCN1C [Noscapine HCl]	75.82 ± 0.21
C/C=C1\NC(=O)[C@H]2CSSCC/C=C/[C@H](CC(=O)N[C@H](C(C)C)C(=O)N2)OC(=O)[C@H](C(C)C)NC1=O [Romidepsin (FK228, Depsipeptide)]	-1.35 ± 0.8

— the supplement of paper PMC8773631
